# Test results taken from PubChem BioAssay AID1851 (National Center for Advancing Translational Sciences (NCATS), 2009).
# Where “and” joins values, the source holds several entries; their conditions need not be identical. Identical values can stand only once. About 2,600 (16%) of roughly 16,000 compounds were called active. About 20% were inconclusive and are not listed. Calls come from the whole dose curve; as a rule, active = well fitted curve in the direction sought with a large enough effect; inconclusive = small, poorly fitted or top-dose-only effect, or effect the other way; inactive = no such curve, though single readings can be large or run the other way. Only a sample is shown. The source holds several records for some structures; these can differ, active in one and inactive in another.
# Molecular target: Cytochrome P450 2D6 (Homo sapiens) (UniProt P10635)
# Assay: Cytochrome panel assay with activity outcomes
# Details: recombinant CYP, pro-luciferin dealkylation, luminescence, p450-cyp2d6; series mostly up to 57.1 µM
# % is set by controls: 0 for no effect and ±100 for the full control effect.
# Cytochrome P450 2D6 (Homo sapiens), sequence (P10635 whole entry, looked up): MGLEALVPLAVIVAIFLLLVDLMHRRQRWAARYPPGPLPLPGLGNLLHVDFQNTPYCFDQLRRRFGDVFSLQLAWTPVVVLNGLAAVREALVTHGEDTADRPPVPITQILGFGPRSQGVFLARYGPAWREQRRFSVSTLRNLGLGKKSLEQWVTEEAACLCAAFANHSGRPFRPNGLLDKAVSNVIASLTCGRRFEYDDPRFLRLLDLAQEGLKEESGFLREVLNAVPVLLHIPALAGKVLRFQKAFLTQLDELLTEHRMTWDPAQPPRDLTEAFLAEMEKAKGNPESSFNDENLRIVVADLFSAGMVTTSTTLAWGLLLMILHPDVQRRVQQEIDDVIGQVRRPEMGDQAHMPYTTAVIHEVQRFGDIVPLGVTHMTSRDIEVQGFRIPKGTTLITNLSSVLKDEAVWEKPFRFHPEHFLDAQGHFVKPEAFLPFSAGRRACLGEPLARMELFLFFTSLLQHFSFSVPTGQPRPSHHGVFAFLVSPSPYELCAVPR
Compound,AC50,"activity, negative = inhibition"
O=C(O)CCCC[C@H]1CCSS1,inactive,–
COc1ccc(NC(=O)N2CC3(CCN(C(=O)c4ccco4)CC3)C2)cc1,inactive,–
O=C(Nc1cccc(F)c1)N1CCCC2(CCN(C(=O)c3cnccn3)CC2)C1,inactive,–
O=C(NNS(=O)(=O)c1ccc(Cl)cc1)c1cnn(-c2ccccc2)c1-n1cccc1,2 µM (active),–
COc1ccc(CCNC(=O)c2nnn(CC(=O)Nc3ccccc3C)c2N)cc1OC,inactive,–
O=C1[C@H]2[C@H]3[C@H](O)[C@H](O)C/C(=N/OCc4ccccc4)[C@H]3CC[C@@H]2C(=O)N1Cc1ccc2c(c1)OCO2,–,-14.6% [at 11.4 µM] (inactive)
O=C1CC2(CCCC2)CC(=O)N1CCCCNC[C@H]1COc2ccccc2O1,5.01 µM (active),–
O=C(c1cccc(C(F)(F)F)c1)N1CCC(O)(CS(=O)(=O)Cc2ccccc2)CC1,inactive,–
COC(=O)[C@@H]1C[C@H]1[C@@H](NC(=O)c1cccnc1)c1ccccc1,inactive,–
COc1ccc2nc3oc(C(=O)NCc4cccs4)cc3cc2c1,inactive,–
CC(=O)N[C@@H](C(=O)O)C(C)(C)SN=O,inactive,–
Nc1nc2n[nH]nc2c(=O)[nH]1,inactive,–
CS(=O)(=O)Nc1cccc(-c2ccc3ncnc(N4CCOCC4)c3c2)c1,inactive,–
S=C1N[C@H](c2ccccc2)N[C@H](c2ccccc2)S1,3.98 µM (active),–
CCCCC(=O)Nc1cc(OCC)c(NC(=O)c2ccccc2[N+](=O)[O-])cc1OCC,inactive,–
CC(C)NC(=O)CC(=O)N/N=C/c1ccc(F)cc1,inactive,–
C[C@@H](NCc1cc(Br)cc2[nH]c(=O)c(=O)[nH]c12)P(=O)(O)O,inactive,–
CCCC[C@]1(C2CCCC2)Cc2cc(OCC(=O)O)c(Cl)c(Cl)c2C1=O,inactive,–
C[n+]1cc(-c2ccccc2)n2c1CCCCC2,inactive,–
C=CCOc1ccc(CNC(C)(C)CO)cc1OCC,1.41 µM (active),–
CNC(=O)[C@H](C)[C@@H]1C[C@@]1(C)[C@@H](NC(=O)OCc1ccccc1)c1ccccc1,3.16 µM (active),–
O=S(=O)(c1ccccc1)c1cnc(-c2cccnc2)nc1-c1ccc(Cl)cc1Cl,inactive,–
N#Cc1cccc(NC(=O)N2CC[C@@]3(CCCN(C(=O)c4ccco4)C3)C2)c1,inactive,–
Cc1cc(NC(=O)c2c([N+](=O)[O-])cnn2C)no1,inactive,–
COn1c(SC(C)C)nc2ccccc2c1=O,inactive,–
COC(=O)c1cn(NC(=O)c2ccc(F)cc2)c(=O)c2ccccc12,inactive,–

Compound,AC50,"activity, negative = inhibition"
CCOC(=O)/C(C#N)=C1/C=CN(C)C=N1,inactive,–
S=C(NCCSCc1ccc(Cl)cc1Cl)Nc1ccccc1,6.31 µM (active),–
O=C(Nc1ccc(-c2cn3ccccc3n2)cc1)c1cc(Br)ccc1O,–,-3.93% [at 11.4 µM] (inactive)
O=C(CCN1C(=O)C2C3C=CC(C3)C2C1=O)Nc1c(F)cccc1F (stereo unspecified),inactive,–
CCC(C)C1NC(=S)N(C2CCCCC2)C1=O (stereo unspecified),inactive,–
CN1CCN(c2ncc3nc(-c4cc(F)cc(F)c4)c(=O)n(C4CC4)c3n2)CC1,inactive,–
COC(=O)[C@@]1(Cc2ccccc2)[C@H]2c3cc(C(=O)N4CCCC4)n(Cc4c(CO)[nH]cc(C)c4=O)c3C[C@H]2CN1C(=O)c1ccccc1,12.6 µM (active),–
Cc1cc(C)nc(SCC(=O)Nc2ccccc2[N+](=O)[O-])n1,inactive,–
Cc1ccc(C(=O)N2CCN(C3c4cccc5cccc(c45)C3NS(=O)(=O)c3ccccc3)CC2)cc1 (stereo unspecified),2.82 µM (active),–
CC1=N[C@@](C)(COC(=O)[C@]2(C)N[C@](C)(CO)CO2)COC1=O,–,10% [at 11.4 µM] (inactive)
O=C(CCNC(=O)Cn1ccc2ccccc2c1=O)NCCCN1CCN(c2ccc(F)cc2)CC1,10 µM (active),–
Cc1scc2c1N(C(=O)CN1CCN(C)CC1)c1ccccc1NC2=O,inactive and 5.01 µM (active),–
N[C@@H]1CONC1=O,inactive,–
Cc1cccc(NC(=O)c2onc3c2CCCC3)c1C,inactive,–
c1cncc(-c2nc(NCc3cccs3)c3ccccc3n2)c1,6.31 µM (active),–
COc1cccc(N=c2oc3c(C)ncc(CO)c3cc2C(N)=O)c1,inactive,–
CSc1nncc(-c2ccc(F)c(F)c2)n1,inactive,–
N/C(=N\O)C1COc2ccccc2O1 (stereo unspecified),inactive,–
COc1ccccc1N1CCN(C[C@@H]2CN3C(=O)N(C)c4ccccc4C3=N2)CC1,inactive,–
COc1cccc(C(=O)n2c(SC)nc3cc4c(cc32)OCCO4)c1,inactive,–
Cc1[nH]nc(-c2ccc(O)cc2O)c1-c1ccc(Cl)cc1,3.55 µM (active),–
CCc1ccc(C2=Nn3c(nnc3-c3cccs3)SC2)cc1,2.82 µM (active),–
CCOC(=O)CSCC(NC(=O)OC(C)(C)C)C(=O)OCC (stereo unspecified),inactive,–
COc1ccc2nc(C)cc(SCC(=O)Nc3c(C)cc(C)cc3C)c2c1,inactive,–
COc1ccc(S(=O)(=O)N2CCCN(CCC(=O)Nc3cccc(C(F)(F)F)c3)CC2)cc1,8.91 µM (active),–
O=C(O)c1ccccc1Nc1ccccc1,inactive,–

Compound,AC50,"activity, negative = inhibition"
CCCC1C(=O)N(c2ccccc2)C1c1ccccc1 (stereo unspecified),inactive,–
COC(=O)[C@H](C)[C@@H]1C[C@@]1(C)[C@@H](NC(=O)OCc1ccccc1)c1ccccc1,inactive,–
O=C(CNC(=O)c1ccccn1)N/N=C/c1ccccc1,inactive,–
CCc1cc2c(=O)n(-c3ccccc3)c(=S)[nH]c2s1,inactive,–
COCCn1c(=O)c(-c2cccs2)nc2cnc(N(C)C)nc21,inactive,–
Cc1cc(NC(=O)COC(=O)c2ccc(NS(=O)(=O)c3ccc(C)c(C)c3)cc2)no1,inactive,–
COc1ccc(C(=O)N2CCC3(CCCN(C(=O)Nc4cccc(F)c4)C3)CC2)cc1,inactive,–
Cc1ccc(N=Nc2c(N)[nH]n3c(=O)c4c(nc23)CCCC4)cc1,inactive,–
O=C(Oc1ccccc1)N1CCC2(CCCN(c3ccc(-c4ccccc4)cc3)C2)CC1,inactive,–
Cc1nc2cnc(Oc3cccc(Cl)c3)nc2n(CCC#N)c1=O,inactive,–
Cc1ccc(S(=O)(=O)N2CCN(Cc3ccccc3C(F)(F)F)CC2)cc1,10 µM (active),–
CSC1(SC2=NCCN2)SC2(NCCN2)S1,3.98 µM (active),–
O=C(Nc1ccc2c(c1)Cc1ccccc1-2)[C@@H]1[C@H](C(=O)O)[C@]2(Cl)C(Cl)=C(Cl)[C@@]1(Cl)C2(Cl)Cl,–,-10.2% [at 11.4 µM] (inactive)
O=C(Cc1ccccc1)NC(NCCc1ccccc1)C(Cl)(Cl)Cl (stereo unspecified),14.1 µM (active),–
CCn1c(/C=C2/C(=O)N(C)c3ccccc32)nc2ccccc2c1=O,inactive,–
O=C(O)[C@@H](O)[C@@H](O)[C@@H](O[C@H]1O[C@@H](CO)[C@@H](O)[C@@H](O)[C@@H]1O)[C@@H](O)CO,inactive,–
N#CC(C#N)=CNCCN1CCN(C=C(C#N)C#N)CC1,–,5.03% [at 11.4 µM] (inactive)
Cc1nc2cnc(N3CCNCC3)nc2n(Cc2ccc(F)cc2)c1=O,inactive,–
Cc1cc(C(C)(C)C)cc(CNC2CCCCC2)c1O,0.501 µM (active),–
CC[C@H]1C2=C3C(CC[C@H]4C(OC)OC[C@](C)([C@@H]34)N(C(=O)OC(C)(C)C)C2)C(CO)C1CO (stereo partly specified),inactive,–
O=C(N/C(=C/c1ccco1)C(=O)N1CCCCCC1)c1cccs1,inactive,–
Cc1ccc(C)c(-c2nn(-c3cc(N4CCN(CCO)CC4)ccc3[N+](=O)[O-])c(=O)c3ccccc23)c1,inactive,–
CCCN(CCC)C[C@@H]1CCCCN1CCNC(=O)N1c2ccccc2C(=O)Nc2cccnc21,2.51 µM (active),–
CN1CCN(CC(=O)N2c3ccccc3C(=O)Nc3cccnc32)CC1,inactive and 31.6 µM (active),–
O=C(N/N=C/c1ccccn1)c1ccco1,inactive,–
Cc1ccc(C)c(-c2cc(C(=O)Nc3sc(C)c(C)c3C(N)=O)c3ccccc3n2)c1,inactive,–

Compound,AC50,"activity, negative = inhibition"
O=C(NCCN1CCN(C(=O)c2cc3ccccc3oc2=O)CC1)c1cc2ccccc2oc1=O,inactive,–
Cc1ccc(Sc2cc(Cl)nc(N)n2)cc1,inactive,–
CCOC(=O)/C(=C/Nc1ccccc1)[N+](=O)[O-],inactive,–
CC(=O)OC1CCC(OC(C)=O)c2c1n([O-])c(C)c(C)[n+]2=O (stereo unspecified),inactive,–
O=C1C2CCCN2c2ccc(S(=O)(=O)N3CCOCC3)cc2N1Cc1cccc(C(F)(F)F)c1 (stereo unspecified),inactive,–
CC1(C)OC(=O)NC1=O,inactive,–
Cc1cc(NC(=O)CSc2nc3ccsc3c(=O)n2Cc2ccccn2)n[nH]1,inactive,–
Cc1nc2cnc(Oc3ccccc3)nc2n(CCc2ccccc2)c1=O,inactive,–
CN(C)CCCc1cc(C(=O)Nc2ccc(-c3ccncc3)cc2)ccc1O,5.01 µM (active),–
COc1ccc(O)c(/C=N/NC(=O)CSc2nnc(C)n2-c2ccccc2)c1,inactive,–
COC(=O)[C@@]1(Cc2ccc(F)cc2)[C@H]2c3cc(C(=O)N4CCCC4)n(CCc4c[nH]c5ccccc45)c3C[C@H]2CN1C(=O)c1ccccc1,inactive,–
Nc1ccc(-c2nc3c(Cl)c(N)ccc3[nH]2)cc1,inactive,–
Cc1ccc(-c2csc3ncnc(NCCN4CCOCC4)c23)cc1,2.82 µM (active),–
CC(=O)N1CCC[C@@]2(CCN(c3ccncc3)C2)C1,inactive,–
Cc1ccc(C(=O)NC(=S)Nc2ccc3c(c2)OCCO3)c(C)c1,inactive,–
CC(C)(CO)[C@H](O)C(=O)NCCCO,–,2.25% [at 25.6 µM] (inactive)
Cc1ccc(C(CC(=O)c2ccco2)SCCO)cc1 (stereo unspecified),inactive,–
O=C(O)c1ccccc1-c1ccc(/C=c2\sc3nc4cc(Br)cnc4n3c2=O)o1,inactive,–
C=CCOc1ccc2cccc(/C=N/NC(=O)c3cc4cc([N+](=O)[O-])ccc4s3)c2c1,inactive,–
Nc1nnc(C(c2ccccc2)c2ccccc2)s1,inactive,–
Cc1cccc(C(CC(=O)N2CCCC2)c2ccccc2)c1O (stereo unspecified),inactive,–
Cc1ccc(C(C)C)n1C(=O)OC(C)(C)C,–,0.591% [at 11.4 µM] (inactive)
Nc1ccccc1C#Cc1ccccc1,inactive,–
